Holding throughout (assay): Euclidean distance of Cell Painting phenotypic profile (signed KS, 77 features) to DMSO centroid (dimensionless distance); 5 or 10 uM (library dependent); higher = stronger phenotypic change vs DMSO (phenoactivity)
Common to all, as to settings: 48 h

In test [1] the test system is 786-O. Put shortly:
(§1)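 At 10 or 5 uM, as set by the library, and 0.1% DMSO final, compounds were applied for 48 h to five cancer lines and one healthy fibroblast line. Stained cells were imaged confocally at 20X in 9 fields per well, and Harmony extracted 77 features scored as signed Kolmogorov-Smirnov statistics against vehicle wells on the same plate. Profiles underwent plate-position correction, correlation weighting and replicate averaging at the top dose. Phenoactivity is the Euclidean distance from each such profile to the median vehicle profile.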

Test [2] concerns A549. Put shortly: as §1
Test [3] concerns DU145. Put shortly: as §1
The test system of test [4] is FB. The essentials:
as §1

For test [5], the system named is HEPG2. Put shortly: as §1
Test [6] relates to OVCAR4. Put shortly:
as §1

We go through 24 molecules from the supplement of paper PMC10127200.

Where a name gives a salt, the structure may show the parent alone.

With `CC(=O)Nc1ccc(C(=O)Nc2ccccc2N)cc1` [CI994 (Tacedinaline)], the Euclidean distance in test [1] came out at 1.29; in test [2], 1.67; in test [3], 1.56; in test [4], 2.76; in test [5], 1.83; in test [6], 1.94.

With `CC[C@H]1OC(=O)[C@H](C)[C@@H](O[C@H]2C[C@@](C)(OC)[C@@H](O)[C@H](C)O2)[C@H](C)[C@@H](O[C@@H]2O[C@H](C)C[C@H](N(C)C)[C@H]2O)[C@](C)(O)C[C@@H](C)C(=O)[C@H](C)[C@@H](O)[C@]1(C)O` [Erythromycin thiocyanate], the Euclidean distance came out at 1.01 in test [1]; 1.44 in test [2]; 0.991 in test [3]; 1.53 in test [4]; 0.812 in test [5]; 1.95 in test [6].

For `CC(C)C[C@H](NC(=O)[C@H]1O[C@@H]1C(=O)O)C(=O)NCCCCN=C(N)N`, the Euclidean distance worked out at 1.31 in test [1]; 1.07 in test [2]; 1.07 in test [3]; 1.02 in test [4]; 0.615 in test [5]; 1.09 in test [6].

In the case of `O=C1CN(/N=C/c2ccc(-c3ccc([N+](=O)[O-])cc3)o2)C(=O)N1` [Dantrolene sodium hemiheptahydrate], the Euclidean distance was determined as 0.731 in test [1]; 0.894 in test [2]; 1.67 in test [3]; 1.21 in test [4]; 0.638 in test [5]; 1.31 in test [6].

With `COCC[n+]1c2c(n(Cc3cnccn3)c1C)C(=O)c1ccccc1C2=O` [YM155 (Sepantronium Bromide)], the Euclidean distance in test [1] was found to be 5.76; in test [2] it was 5.14; in test [3], 7.03; in test [4] it was 5.89; in test [5], 3.26; in test [6] it was 5.47.

As for `COc1cccc(OC)c1C(=O)OCc1cc(O)ccc1O[C@@H]1O[C@H](CO)[C@@H](O)[C@H](O)[C@H]1O` [Curculigoside], the Euclidean distance in test [1] came to 0.665; in test [2], 0.731; in test [3], 0.819; in test [4] it was 0.662; in test [5] it was 0.446; in test [6], 1.36.

With `CC[C@@H]1/C=C(\C)C[C@H](C)C[C@H](OC)[C@H]2O[C@@](O)(C(=O)C(=O)N3CCCC[C@H]3C(=O)O[C@H](/C(C)=C/[C@@H]3CC[C@@H](O)[C@H](OC)C3)[C@H](C)[C@@H](O)CC1=O)[C@H](C)C[C@@H]2OC` [Ascomycin (FK520)], the Euclidean distance came to 1.06 in test [1]; 1.18 in test [2]; 1.28 in test [3]; 1.43 in test [4]; 0.58 in test [5]; 0.799 in test [6].

As for `COc1cccc(Nc2c(C(N)=O)cnc3c(C)cc(S(=O)(=O)c4cccc(C(=O)N(C)C)c4)cc23)c1`, the Euclidean distance turned out to be 1.2 in test [1]; 0.89 in test [2]; 1.05 in test [3]; 1.95 in test [4]; 1.19 in test [5]; 1.48 in test [6].

Turning to `CC[C@H]1OC(=O)[C@H](C)[C@@H](O[C@H]2C[C@@](C)(OC)[C@@H](O)[C@H](C)O2)[C@H](C)[C@@H](O[C@@H]2O[C@H](C)C[C@H](N(C)C)[C@H]2O)[C@](C)(O)C[C@@H](C)C(=O)[C@H](C)[C@@H](O)[C@]1(C)O` [Erythromycin], the Euclidean distance in test [1] stood at 1.41; in test [2] it was 1.02; in test [3], 1.69; in test [4], 1.16; in test [5], 3.29; in test [6], 1.43.

On to `CC(=O)N[C@H]1[C@H]([C@H](O)[C@H](O)CO)OC(C(=O)O)=C[C@@H]1NC(=N)N` [Zanamivir], for which the Euclidean distance was 1.74 in test [1]; 1 in test [2]; 0.755 in test [3]; 0.983 in test [4]; 0.8 in test [5]; 1.21 in test [6].

As for `OCCn1cc(-c2cnc3nnn(Cc4ccc5ncccc5c4)c3n2)cn1`, the Euclidean distance in test [1] turned out to be 0.916; in test [2], 0.988; in test [3], 0.98; in test [4], 0.792; in test [5], 1.2; in test [6], 1.08.

On to `CN1C(=O)/C(=C2/C(=O)Nc3ccccc32)c2ccccc21` [Meisoindigo], for which the Euclidean distance in test [1] was determined as 1.94; in test [2], 2.33; in test [3], 0.82; in test [4], 2.24; in test [5], 1.8; in test [6] it was 1.35.

Turning to `CC(C)(C)NC(=O)[C@H]1CC[C@H]2[C@@H]3CC[C@H]4NC(=O)C=C[C@]4(C)[C@H]3CC[C@]12C` [Finasteride], the Euclidean distance came out at 1.26 in test [1]; 0.717 in test [2]; 0.682 in test [3]; 0.871 in test [4]; 0.391 in test [5]; 1.18 in test [6].

Regarding `N=C(N)NC(=N)NCCc1ccccc1` [Phenformin HCl], the Euclidean distance in test [1] was 1.03; in test [2], 1.71; in test [3], 1.14; in test [4], 1.15; in test [5], 1.56; in test [6] it was 0.844.

Regarding `C=CCCCCCCCCC(=O)[O-].C=CCCCCCCCCC(=O)[O-].[Zn+2]` [Zinc Undecylenate], the Euclidean distance in test [1] is 1.22; in test [2], 2.06; in test [3], 1.09; in test [4] it was 1.1; in test [5], 0.358; in test [6] it was 1.9.

Consider `CC(C(=O)O)c1ccc(C(=O)c2cccs2)cc1` (centres undefined) [Suprofen], for which the Euclidean distance amounted to 1.32 in test [1]; 0.825 in test [2]; 0.656 in test [3]; 0.981 in test [4]; 2.04 in test [5]; 1.01 in test [6].

With `CNC(=O)c1cnn(-c2nc(N)c3ncn([C@@H]4O[C@H](CO)[C@@H](O)[C@H]4O)c3n2)c1` [Regadenoson], the Euclidean distance worked out at 0.517 in test [1]; 0.628 in test [2]; 0.867 in test [3]; 1.43 in test [4]; 1.32 in test [5]; 0.995 in test [6].

Turning to `Cc1ccc(Nc2c(F)cccc2Cl)c(CC(=O)O)c1` [Lumiracoxib], the Euclidean distance in test [1] was 1.54; in test [2] it was 0.989; in test [3] it was 0.9; in test [4], 1.33; in test [5] it was 0.549; in test [6], 1.36.

Take `O=C(NCc1ccncc1)C12CC3CC(C1)CC(c1ccc(Cl)cc1)(C3)C2`: the Euclidean distance came to 1.47 in test [1]; 1.24 in test [2]; 1.1 in test [3]; 0.743 in test [4]; 0.955 in test [5]; 0.981 in test [6].

With `CNC(=O)c1ccccc1Sc1ccc2c(/C=C/c3ccccn3)n[nH]c2c1` [Axitinib], the Euclidean distance in test [1] came out at 3.11; in test [2], 3.76; in test [3], 3.18; in test [4], 3.27; in test [5], 2.51; in test [6], 3.92.

Regarding `Cc1ccc2nc(NCCN)c3ncc(C)n3c2c1`, the Euclidean distance in test [1] was 0.585; in test [2], 1.64; in test [3] it was 1.21; in test [4] it was 1.55; in test [5], 2.99; in test [6], 1.57.

For `O=C(O)c1ccc2c(c1)nc(Nc1cccc(Cl)c1)c1ccncc12` [CX-4945 (Silmitasertib)], the Euclidean distance was found to be 1.47 in test [1]; 1.44 in test [2]; 2.54 in test [3]; 1.55 in test [4]; 1.4 in test [5]; 1.25 in test [6].

Take `Cc1ccc(O)c([C@H](CCN(C(C)C)C(C)C)c2ccccc2)c1` [Tolterodine tartrate]: the Euclidean distance worked out at 1.87 in test [1]; 0.728 in test [2]; 0.897 in test [3]; 1.13 in test [4]; 1.19 in test [5]; 1.58 in test [6].

With `CC(C)n1nc(-c2cc3cc(O)ccc3[nH]2)c2c(N)ncnc21`, the Euclidean distance in test [1] stood at 4.59; in test [2], 3.23; in test [3], 2.64; in test [4], 4.3; in test [5], 3.12; in test [6], 4.61.
